Assay outcomes: PubChem BioAssay, several laboratories
Sampled rows, rich in hits. Any-hit rate of the full collection: about 4.2%.
tim10-1 inh: growth inhibitors of tim10-1 mutant yeast, primary screen, luminescence, uHTS. 330,000 tested, 2.2% active. S. cerevisiae tim10-1 ts strain growth, BacTiter-Glo, 24 h. inhibition, % at 20 µM;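 active means inhibition of at least 40%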;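 further: mutant grown at 25 °C; 0% = DMSO wells with yeast and 100% = wells holding no yeast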
PfHsp90 yeast 2: growth inhibition of PfHsp90-expressing yeast, primary screen, antimalarial PfHsp90 inhibitor project, S. cerevisiae, BacTiter-Glo luminescence, single point, set 2; AID 504621, 2011; BacTiter-Glo ATP, 48 h; yeast lacking PDR1 and PDR3 efflux regulators; 310,000 tested, 0.32% active; inhibition, % at 9.4 µM;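 active means every replicate shows inhibition above about 80%, whatever the replicate mean, limit read from the data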;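 further: 0% = DMSO neutral controls and 100% = 20 µM radicicol positive controls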
TIM10 inh: growth inhibitors of isogenic TIM10 control yeast, primary screen, counter-screen for tim10-1 yeast inhibitor project, luminescence, uHTS; S. cerevisiae TIM10 strain growth, BacTiter-Glo luminescence, 24 h; inhibition, % at 10 µM; 330,000 tested, 1.4% active;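 active means inhibition of 40% or more at the single tested concentration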;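 further: wild-type TIM10 isogenic control strain grown at permissive 25 °C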
tim23-1 inh: growth inhibitors of tim23-1 mutant yeast, primary screen, luminescence, uHTS | S. cerevisiae tim23-1 growth, BacTiter-Glo luminescence, 24 h | inhibition, % at 20 µM | 330,000 tested, 1.3% active | AID 463212, 2010;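 active means growth inhibition of the mutant yeast at or above 50%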;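 further: temperature-sensitive mutant grown at 25 °C; plate controls were DMSO-treated mutant yeast for no effect and medium wells lacking yeast for full effect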
NALP1 yeast inh: NALP1 inflammasome inhibitors in reconstituted yeast, colorimetric, S. cerevisiae, triplicate retest; AID 2071, 2009; S. cerevisiae NALP1/ASC/caspase-1 growth, X-gal OD620, 72 h; 280,000 tested, 0.61% active; inhibition, % at 10 µM; in the data active means inhibition mostly above about 24%, no sharp cut-off; inactive means mostly below about 32%
NLRP3 yeast inh: NALP3 inflammasome inhibitors in reconstituted yeast, primary screen, luminescence, uHTS; Yeast reconstituted NLRP3/ASC/caspase-1, beta-gal luminescence, 24 h; inhibition, % at 10 µM; 330,000 tested, 0.39% active; AID 2825, 2010;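 active means inhibition of 50% or more; inactive means inhibition below 50%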;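 further: plate controls were induced DMSO wells for no effect and uninduced yeast grown without galactose for full effect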
tim23-1 confirm: tim23-1 mutant yeast growth inhibitors, confirmation, luminescence, single concentration; 4,400 tested, 83% active; inhibition, % at 20 µM; shares compounds with tim23-1 inh; S. cerevisiae tim23-1 growth, BacTiter-Glo luminescence, 24 h;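 active means inhibition above about 39% in either of two replicate wells at 20 µM, limit read from the data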;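 further: temperature-sensitive tim23-1 mutant grown at 25 °C; 0% = DMSO wells with yeast and 100% = medium wells without yeast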
The depositor's hits bear a star; . = not tested or not shown.

SMILES	tim10-1 inh	PfHsp90 yeast 2	TIM10 inh	tim23-1 inh	NALP1 yeast inh	NLRP3 yeast inh	tim23-1 confirm
COC(=O)[C@]1(C)CCC[C@@]2(C)C3CC[C@@]4(C)C[C@]3(CCC21)CC4=NO (stereo not given in full)	18.5	20.8	23.6	51.8*	.	26.3	46.1*
O=C(O)CN1C(=O)/C(=C\c2cc(Br)ccc2OCc2ccc(Cl)cc2Cl)SC1=S	28.0	-6.4	18.7	52.8*	-4.1	7.8	56.0*
N#C/C(=C(/O)c1ccc([N+](=O)[O-])o1)c1nc2ccccc2[nH]1	-1.9	-2.0	-1.3	-3.5	.	18.7	.
CCn1c(O)c(C=NC2CCCC(C)C2C)sc1=S (stereo not given)	35.5	-34.8	23.4	50.7*	21.3	27.1	53.4*
COc1ccccc1C(=O)Nc1cc(-c2ccc(C)cc2)no1	29.4	16.7	27.5	55.4*	17.7	23.7	46.9*
O=C(COC(=O)c1cc([N+](=O)[O-])ccc1N1CCOCC1)NCc1ccc(Cl)cc1Cl	24.0	11.4	11.8	50.9*	18.3	6.1	48.0*
CCc1ccc(C(=O)CN2C(=O)NC3(CCCCCC3)C2=O)cc1	13.0	4.5	3.4	50.6*	.	40.3	32.4
C=CCNC(=O)C(=O)Nc1ccc2c(c1)N(S(=O)(=O)c1cccs1)CCC2	34.7	8.8	35.0	51.5*	.	16.4	41.5*
Cc1cccc(C(=O)Nc2ccc(C(=O)/C=C/c3ccncc3)cc2)c1	33.7	-12.9	25.9	62.4*	5.8	22.7	59.3*
O=c1[nH]c(N/N=C/c2cc3c(cc2[N+](=O)[O-])OCO3)nc2ccccc12	6.2	1.2	-4.0	-1.7	1.4	-4.7	.
CN(C)CC(C)(C)CNS(=O)(=O)c1ccc(OC(F)(F)F)cc1	8.1	3.8	-4.8	8.0	4.0	-4.1	.
COc1ccccc1NC(=O)c1csc2c1CCCC2	13.8	.	12.4	39.5	0.7	33.7	.
CSC1=N/C(=C\c2ccccc2F)C(=O)S1	20.6	13.8	11.8	51.8*	8.2	7.0	50.9*
CCC(C)C(NC(=O)/C(=C\c1ccccc1)NC(=O)c1ccc(OC)cc1)C(=O)O (stereo not given)	1.1	14.3	8.3	3.0	1.3	1.3	.
O=C(N/C=N/O)C(c1ccccc1)c1ncc(C(F)(F)F)cc1Cl (stereo not given)	12.0	6.4	-1.6	9.0	0.3	16.8	.
CN(C(=S)NC(=O)c1ccccc1Br)C1CCCCC1	39.9	.	27.6	50.2*	0.1	-11.4	34.5
COc1ccc(C2Nc3cccc4cccc(c34)N2)cc1Br	23.2	-2.2	25.8	55.7*	28.0	10.7	55.4*
O=C(c1cccs1)N1CCN(c2cc(Cl)ccc2Cl)CC1	38.1	-6.9	14.9	50.0	3.9	-0.6	37.0
O=C1CN(c2ccc(F)cc2)C(=S)N1c1ccccc1	25.9	-11.5	6.7	56.9*	-0.2	19.8	-15.5
O=C1OC(/C(=C\Nc2cc(Cl)ccc2O)[N+](=O)[O-])c2ccccc21 (stereo not given)	20.8	-39.6	17.0	2.1	8.4	18.8	.
CCOc1ccccc1N1CCN(C(=S)NC(=O)C23CC4CC(CC(C4)C2)C3)CC1	33.5	-0.9	35.0	50.8*	29.2	11.5	31.2
CCNc1nc2c(cnn2C)c(=O)[nH]1	.	6.5	.	.	.	.	.
Cc1nc(Nc2ccc(O)cc2)c2c3c(sc2n1)CCCC3	16.9	5.3	22.2	51.8*	-8.1	14.3	45.4*
Cc1nc(-c2cccnc2)sc1C(=O)Nc1ccc(C(F)(F)F)cc1	37.1	-1.6	19.9	23.8	36.5	9.2	.
CCCc1nnc(SCC(=O)N2CCCCC2C)n1CCCOC (stereo not given)	9.1	-15.1	-2.2	4.0	3.1	15.9	.
SMILES	tim10-1 inh	PfHsp90 yeast 2	TIM10 inh	tim23-1 inh	NALP1 yeast inh	NLRP3 yeast inh	tim23-1 confirm
Cc1noc(C)c1C(=O)OC(C)C(=O)NC(C)c1ccc(Cl)cc1Cl (stereo not given)	18.8	21.7	7.6	14.1	.	14.8	.
Cc1cccc(N2N=C(C(=O)O)CCC2=O)c1	30.0	-13.4	17.7	21.8	22.1	13.4	.
Cc1ccc(S(=O)(=O)N(C)CC(=O)O/N=C(\N)c2ccccn2)cc1	16.3	4.4	0.1	15.5	10.1	-0.3	.
C/C(=N\Nc1ccc(S(=O)(=O)N2CCCCC2)cn1)c1ccc(O)cc1	26.0	.	39.3	34.8	.	2.1	.
CC1CC(C)CN(C(=O)CN2C(=O)NC(c3ccccc3)(c3ccccc3)C2=O)C1 (stereo not given)	3.7	.	0.6	11.5	.	11.8	.
CCOC(=O)c1c(NS(C)(=O)=O)sc2c1CCC(C)C2 (stereo not given)	39.2	-17.5	3.4	56.6*	9.6	-4.4	40.1*
